Reference: PubChem BioAssay (NCATS)
Results filed as inconclusive are left out. Activity calls are given as the source filed them. Unless noted, no rule for the calls is given here.

Assays:
[1] = qHTS profiling for inhibitors of Plasmodium falciparum (3D7) proliferation (AID 743322);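 also: infected erythrocytes exposed to compound for 72 h before lysis; 100% = DMSO vehicle wells and 0% = 0.29 µM artemisinin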; details: P. falciparum 3D7 proliferation; at 28.7 µM (top of the series) unless noted
How it was run: (§1)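 Parasite DNA was quantified by SYBR Green I fluorescence (ex 485, em 535 nm) after overnight lysis in saponin/Triton buffer at room temperature. Cultures at 0.3% parasitemia and 2.5% hematocrit were first exposed to compound for 72 h at 37 C; signals were normalised to artemisinin (0.29 uM) and vehicle wells.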

[2] = qHTS profiling for inhibitors of Plasmodium falciparum (DD2) proliferation (AID 743323); details: lower = more inhibition; at 28.7 µM (top of the series) unless noted
How it was run: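 Parasite DNA quantified by SYBR Green fluorescence (ex 485, em 535 nm) after saponin/Triton lysis and overnight dark incubation. Cultures: 0.3% parasitemia, 2.5% hematocrit, 72 h, 37 C; data scaled between DMSO and 0.29 uM artemisinin.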

[3] = qHTS profiling for inhibitors of Plasmodium falciparum (HB3) proliferation (AID 743324; active = well fitted curve in the direction sought with a large enough effect; an effect the other way counts as inactive or inconclusive;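 also: 100% = DMSO vehicle wells and 0% = artemisinin-treated control wells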); details: Plasmodium falciparum HB3 blood-stage proliferation; at 28.7 µM (top of the series) unless noted
How it was run: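 SYBR Green fluorescence (485 ex/535 em) of lysed cultures, incubated overnight at room temperature in the dark, quantifies parasite DNA. Infected erythrocytes at 0.3% parasitemia and 2.5% hematocrit were exposed 72 h; values normalized to DMSO and 0.29 uM artemisinin controls.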

[4] = qHTS profiling of the MIPE4 collection as inhibitors of Plasmodium falciparum (3D7) proliferation (AID 743344);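 also: scaled between DMSO vehicle wells and 0.29 µM artemisinin as full inhibition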; details: P. falciparum 3D7 in erythrocytes, SYBR Green DNA fluorescence, 72 h
How it was run: as §1

[5] = qHTS profiling of the MIPE4 collection as inhibitors of Plasmodium falciparum (DD2) proliferation (AID 743345); details: P. falciparum Dd2 in erythrocytes, SYBR Green DNA, 72 h
How it was run: as §1

[6] = qHTS profiling of the MIPE4 collection as inhibitors of Plasmodium falciparum (DD2) proliferation (Rep 2) (AID 743346); details: P. falciparum Dd2 in erythrocytes, SYBR Green DNA, 72 h
How it was run: as §1

[7] = qHTS profiling of the MIPE4 collection as inhibitors of Plasmodium falciparum (HB3) proliferation (AID 743347);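 also: plate controls were DMSO vehicle wells for no effect and artemisinin wells for full effect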; details: P. falciparum HB3 in erythrocytes, SYBR Green DNA, 72 h
How it was run: as §1

[8] = High-throughput drug toxicity screening in the BPDCN cell line Gen2.2 (AID 1224824); details: Gen2.2 BPDCN cells; at 45.8 µM (top of the series) unless noted;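 also: cells exposed to compounds for 48 h before reading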
How it was run: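 Gen2.2 cells, 500 per well in phenol red-free RPMI with 10% FBS, exposed to compounds 48 h at 37 C, 5% CO2; viability by CellTiter-Glo luminescence. Percent activity scaled to DMSO (100%) and 9.2 uM bortezomib final (0%).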

[9] = High-throughput drug toxicity screening in the BPDCN cell line Cal-1 (AID 1224825); details: Cal-1 BPDCN cell viability, qHTS; at 45.8 µM (top of the series) unless noted
How it was run: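 Percent activity derived from CellTiter-Glo luminescence, scaling DMSO to 100% and 9.2 uM final bortezomib to 0%. BPDCN Cal-1 cells (500/well, RPMI plus 10% FBS) incubated with compounds 48 hours at 37C before reading.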

[10] = qHTS assay for measurement of the activity of small molecule inhibitors on Zika virus induced Caspase-3 activity in human iPSC derived neural progenitor cells (hNPCs) (AID 1224857; active = well fitted curve in the direction sought with a large enough effect; an effect the other way counts as inactive or inconclusive; also: nearly all actives have a fitted effect of over 65% in size; also: potency is read from the fitted curve at half-maximal effect)
How it was run: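 Zika virus (2 FFU/cell) infection of human iPSC-derived NPCs, 6 h, following 1 h compound preincubation. Read-out: Caspase-Glo 3/7 luminescence.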

[11] = qHTS Screen of the MIPE 4.0 Collection Against Ewings Sarcoma (RDES) (AID 1259252; active = well fitted curve in the direction sought with a large enough effect; an effect the other way counts as inactive or inconclusive; also: nearly all actives have a fitted effect of over 35% in size; also: potency is read from the fitted curve at half-maximal effect)
How it was run: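 CellTiter-Glo luminescence after 48 h compound exposure (titration) gave viability; percent activity used DMSO-treated cells as no inhibition and medium-only wells as full inhibition. Cells grown in RPMI/5% FBS, dosed 4 h post-seeding.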

[12] = qHTS Assay for Identifying Gametocytocidal Compounds (AID 743244; active = well fitted curve in the direction sought with a large enough effect; an effect the other way counts as inactive or inconclusive; also: potency is read from the fitted curve at half-maximal effect;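 as to max response: % is scaled to controls: 0 for no effect and ±100 for the full control effect; actives lower the fluorescent signal which means gametocytes are killed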); details: P. falciparum 3D7 stage III-V gametocytes, alamarBlue, 72 h; max response: stronger effect = lower value
How it was run: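 Fluorescence at Ex 525/Em 598 nm, recorded 24 h after alamarBlue addition, reports residual metabolic activity of 3D7 gametocytes (stages III–V) following 72 h compound exposure at 37 °C, 5% CO2.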

[13] = qHTS assay for measurement of the activity of small molecule inhibitors on Zika virus induced Caspase-3 activity in human astrocytoma cells (AID 1224859; active = well fitted curve in the direction sought with a large enough effect; an effect the other way counts as inactive or inconclusive;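 also: plate controls were ZIKV-infected untreated cells for no effect and uninfected cells for full effect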)
How it was run: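 Caspase activation in ZIKV-infected SNB-19 cells (2 FFU/cell, 6 h) measured by Caspase-Glo 3/7 luminescence after 30 min RT; compound pre-incubated 1 h; normalised to uninfected and infected controls.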

[14] = at 28.5 µM (top of the series) unless noted

## CCN(CC)CCCCNc1nc2cc(Cl)c(Cl)cc2nc1-c1ccc(-c2cccs2)s1
[1]
  remaining parasite growth % (stronger effect = lower value): 0.96%
[2]
  activity, percent of control: 1.46%
[3]
  remaining proliferation (% of control), lower = more inhibition: 4.08%
[4]; [14]
  parasite growth, % of DMSO control: 9.66%
[5]; [14]
  parasite growth remaining, % of DMSO control (lower = more inhibition): 10.5%
[6]; [14]
  parasite growth, % of control (lower = inhibition): 19.1%
[7]; [14]
  growth, % of control: 5.94%
[8]
  cell viability, % of control (lower = more cytotoxic): 5.29%
[9]
  viability (% of control): 4.45%
[10]
  Potency: inactive

## C[C@@H](N)c1ccc(C(=O)Nc2ccnc3[nH]ccc23)cc1
[4]; [14]
  parasite growth, % of DMSO control: 49.7%
[5]; [14]
  parasite growth remaining, % of DMSO control (lower = more inhibition): 78.2%
[6]; [14]
  parasite growth, % of control (lower = inhibition): 49.3%
[7]; [14]
  growth, % of control: 67.7%
[8]
  cell viability, % of control (lower = more cytotoxic): 6.34%
[9]
  viability (% of control): 12.2%
[10]
  Potency: 26.4 µM (active)
[11]
  Potency: 18.7 µM (active)

## COc1ccc(CCC(=O)Nc2nc3ccc(Cl)cc3s2)cc1OC
[4]; [14]
  parasite growth, % of DMSO control: 22.3%
[7]; [14]
  growth, % of control: 28.3%
[8]
  cell viability, % of control (lower = more cytotoxic): 135%
[9]
  viability (% of control): 98.2%
[10]
  Potency: inactive
[11]
  Potency: 20.9 µM (active)

## CN(C)CC[C@H](CSc1ccccc1)Nc1ccc(S(=O)(=O)NC(=O)c2ccc(N3CCN(Cc4ccccc4-c4ccc(Cl)cc4)CC3)cc2)cc1[N+](=O)[O-]
[1]
  remaining parasite growth % (stronger effect = lower value): 11.6%
[2]
  activity, percent of control: 9.74%
[3]
  remaining proliferation (% of control), lower = more inhibition: 41.4%
[4]; [14]
  parasite growth, % of DMSO control: 34%
[5]; [14]
  parasite growth remaining, % of DMSO control (lower = more inhibition): 61.7%
[6]; [14]
  parasite growth, % of control (lower = inhibition): 31.1%
[7]; [14]
  growth, % of control: 4.32%
[8]
  cell viability, % of control (lower = more cytotoxic): 8.88%
[9]
  viability (% of control): 4.81%
[10]
  Potency: inactive

## Clc1ccc(COC(Cn2ccnc2)c2ccc(Cl)cc2Cl)c(Cl)c1 (stereo not drawn)
[12]
  Potency: 4.48 µM (active)
[1]
  remaining parasite growth % (stronger effect = lower value): -0.257%
[2]
  activity, percent of control: -0.374%
[3]
  remaining proliferation (% of control), lower = more inhibition: -0.548%
[4]; at 9.64 µM (top of the series)
  parasite growth, % of DMSO control: 4.92%
[4]; at 28.5 µM (top of the series)
  parasite growth, % of DMSO control: 5.47%
[5]; at 9.64 µM (top of the series)
  parasite growth remaining, % of DMSO control (lower = more inhibition): 11.2%
[5]; at 28.5 µM (top of the series)
  parasite growth remaining, % of DMSO control (lower = more inhibition): 6.56%
[6]; at 9.64 µM (top of the series)
  parasite growth, % of control (lower = inhibition): 19.2%
[6]; at 28.5 µM (top of the series)
  parasite growth, % of control (lower = inhibition): 12.3%
[7]; at 9.64 µM (top of the series)
  growth, % of control: 8.03%
[7]; at 28.5 µM (top of the series)
  growth, % of control: 5.5%
[8]
  cell viability, % of control (lower = more cytotoxic): 90.5%
[9]
  viability (% of control): 72.7%
[13]
  Potency: inactive
[11]
  Potency: 26.4 µM (active)

## O=C(Nc1cccc(Cl)c1)Nc1ncc(CCNc2ncnc3ccsc23)s1
[12]
  max response: 5.02% (inactive)
[1]
  remaining parasite growth % (stronger effect = lower value): 0.421%
[2]
  activity, percent of control: 4.65%
[3]
  remaining proliferation (% of control), lower = more inhibition: -0.601%
[4]; [14]
  parasite growth, % of DMSO control: 15.2%
[5]; [14]
  parasite growth remaining, % of DMSO control (lower = more inhibition): 67.5%
[6]; [14]
  parasite growth, % of control (lower = inhibition): 39%
[7]; [14]
  growth, % of control: 5.75%
[8]
  cell viability, % of control (lower = more cytotoxic): 122%
[9]
  viability (% of control): 20.2%
[10]
  Potency: inactive
[11]
  Potency: 1.18 µM (active)

## Cc1nc2c([nH]1)CCN(C(=O)c1ccc(NC(=O)c3ccccc3-c3ccccc3)cc1)c1ccccc1-2
[4]; [14]
  parasite growth, % of DMSO control: 5.23%
[5]; [14]
  parasite growth remaining, % of DMSO control (lower = more inhibition): 8.18%
[6]; [14]
  parasite growth, % of control (lower = inhibition): 13.3%
[7]; [14]
  growth, % of control: 9.61%
[8]
  cell viability, % of control (lower = more cytotoxic): 48.7%
[9]
  viability (% of control): 55.1%
[10]
  Potency: inactive
[11]
  Potency: inactive

## C[C@@H]1[C@H](O)[C@@H](C)C=CC=CC=CC=CC=CC=CC=C[C@H](O[C@@H]2O[C@H](C)[C@H](O)[C@H](N)[C@@H]2O)C[C@@H]2O[C@](O)(C[C@@H](O)C[C@@H](O)[C@H](O)CC[C@@H](O)C[C@@H](O)CC(=O)O[C@H]1C)C[C@H](O)[C@@H]2C(=O)O
[4]; [14]
  parasite growth, % of DMSO control: 16.7%
[5]; [14]
  parasite growth remaining, % of DMSO control (lower = more inhibition): 9.78%
[6]; [14]
  parasite growth, % of control (lower = inhibition): 7.41%
[7]; [14]
  growth, % of control: 29.7%
[8]
  cell viability, % of control (lower = more cytotoxic): 485%
[9]
  viability (% of control): 4.45%
[10]
  Potency: inactive
[11]
  Potency: 0.105 µM (active)
